The text below walks through data of article PMC7862700, “An all-to-all approach to the identification of sequence-specific readers for epigenetic DNA modifications on cytosine”.

Experiment in all cases: DAPPL (digital affinity profiling via proximity ligation, sequencing); 10 mM Tris-HCl pH 7.5, 50 mM NaCl, 1 mM DTT, 4% glycerol, room temperature, 30 min; GST-TFs on glutathione beads, 16-mer random dsDNA library, 0.1% formaldehyde crosslink after washing; high values mean tight binding
For one test, the target named is T1, FLI1 (Homo sapiens, UniProt Q01543 1-452).
T1 sequence: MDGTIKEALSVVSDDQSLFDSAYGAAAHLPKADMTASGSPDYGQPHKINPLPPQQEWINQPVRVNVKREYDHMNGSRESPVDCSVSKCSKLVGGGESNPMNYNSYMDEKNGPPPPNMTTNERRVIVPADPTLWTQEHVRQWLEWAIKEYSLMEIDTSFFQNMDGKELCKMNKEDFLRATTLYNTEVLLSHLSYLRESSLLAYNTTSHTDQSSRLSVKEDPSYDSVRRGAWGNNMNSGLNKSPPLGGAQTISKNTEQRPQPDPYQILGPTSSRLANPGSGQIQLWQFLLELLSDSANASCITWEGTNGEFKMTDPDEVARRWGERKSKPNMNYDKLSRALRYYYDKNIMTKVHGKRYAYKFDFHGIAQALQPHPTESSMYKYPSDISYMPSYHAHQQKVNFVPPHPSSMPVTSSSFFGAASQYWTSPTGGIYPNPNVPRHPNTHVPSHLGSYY
Conditions: protein: recombinant; tags: N-terminal GST; dsDNA, one strand shown. The method, boiled down: (§1)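 A tag-only sample was pooled with DNA-barcoded human transcription factors that had been expressed in yeast as GST fusions and captured on glutathione beads. The pools were incubated for 30 min at room temperature with 200 nmole of a random double-stranded 16-mer DNA library in Tris/NaCl/DTT/glycerol buffer, then washed, crosslinked with 0.1% formaldehyde, proximity-ligated (BsaI/T4 ligase, 1 h, 37 °C), PCR-amplified and sequenced on an Illumina NextSeq500. Binding signal is each hexamer's read frequency for a factor divided by its frequency for the tag-only sample.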

In another test the target is T2, ELK1 (Homo sapiens, UniProt P19419 1-428).
T2 sequence: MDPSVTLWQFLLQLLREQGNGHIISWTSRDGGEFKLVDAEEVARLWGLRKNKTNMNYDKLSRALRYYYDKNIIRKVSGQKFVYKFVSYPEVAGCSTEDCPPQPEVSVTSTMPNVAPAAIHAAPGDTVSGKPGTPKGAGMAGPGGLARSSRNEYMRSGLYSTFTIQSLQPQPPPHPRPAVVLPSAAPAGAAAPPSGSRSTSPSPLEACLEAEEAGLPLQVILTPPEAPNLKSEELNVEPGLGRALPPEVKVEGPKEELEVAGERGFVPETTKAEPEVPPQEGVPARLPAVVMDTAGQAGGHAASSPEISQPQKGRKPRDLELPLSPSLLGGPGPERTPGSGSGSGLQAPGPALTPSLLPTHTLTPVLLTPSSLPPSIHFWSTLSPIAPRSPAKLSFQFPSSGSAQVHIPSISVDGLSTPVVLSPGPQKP
Conditions: protein: recombinant; tags: N-terminal GST; dsDNA, one strand shown. The method, boiled down: as §1

The target in a further test is T3, GABPA (Homo sapiens, UniProt Q06546 1-454).
T3 sequence: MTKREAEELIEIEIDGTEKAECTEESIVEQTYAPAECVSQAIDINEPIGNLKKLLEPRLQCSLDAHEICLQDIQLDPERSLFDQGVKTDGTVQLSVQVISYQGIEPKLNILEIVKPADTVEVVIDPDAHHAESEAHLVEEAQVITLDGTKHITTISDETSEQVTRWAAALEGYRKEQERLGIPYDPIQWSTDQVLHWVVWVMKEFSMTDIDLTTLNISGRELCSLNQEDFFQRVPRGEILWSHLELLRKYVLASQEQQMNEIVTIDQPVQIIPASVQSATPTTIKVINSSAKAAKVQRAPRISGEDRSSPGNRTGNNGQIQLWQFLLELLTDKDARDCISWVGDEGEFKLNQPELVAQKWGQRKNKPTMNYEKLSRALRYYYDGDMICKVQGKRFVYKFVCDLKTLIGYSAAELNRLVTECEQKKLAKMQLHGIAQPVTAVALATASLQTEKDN
The following applies: protein: recombinant; tags: N-terminal GST; dsDNA, one strand shown. In short, it runs like this:
as §1

The target in the next test is T4, ERG (Homo sapiens, UniProt P11308 1-479).
T4 sequence: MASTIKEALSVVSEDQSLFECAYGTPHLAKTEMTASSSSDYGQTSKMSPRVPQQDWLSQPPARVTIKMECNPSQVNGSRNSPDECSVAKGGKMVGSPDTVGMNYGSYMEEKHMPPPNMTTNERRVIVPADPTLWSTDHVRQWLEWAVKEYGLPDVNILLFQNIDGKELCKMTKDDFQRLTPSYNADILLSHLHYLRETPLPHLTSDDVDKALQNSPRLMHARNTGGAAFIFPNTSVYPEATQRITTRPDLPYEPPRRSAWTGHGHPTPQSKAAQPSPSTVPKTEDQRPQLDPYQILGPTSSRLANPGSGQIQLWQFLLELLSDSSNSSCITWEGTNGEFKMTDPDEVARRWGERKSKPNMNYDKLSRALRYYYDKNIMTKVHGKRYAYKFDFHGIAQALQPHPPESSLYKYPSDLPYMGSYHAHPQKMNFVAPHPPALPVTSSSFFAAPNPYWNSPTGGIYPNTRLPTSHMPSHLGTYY
Conditions: protein: recombinant; tags: N-terminal GST; dsDNA, one strand shown. The method, boiled down: as §1

A further test concerns the target ELF1 (Homo sapiens, UniProt P32519 1-619). Conditions: protein: recombinant; tags: N-terminal GST; dsDNA, one strand shown. The method, boiled down:
as §1

The next test concerns the target T5, EHF (Homo sapiens, UniProt Q9NZC4 1-300).
T5 sequence: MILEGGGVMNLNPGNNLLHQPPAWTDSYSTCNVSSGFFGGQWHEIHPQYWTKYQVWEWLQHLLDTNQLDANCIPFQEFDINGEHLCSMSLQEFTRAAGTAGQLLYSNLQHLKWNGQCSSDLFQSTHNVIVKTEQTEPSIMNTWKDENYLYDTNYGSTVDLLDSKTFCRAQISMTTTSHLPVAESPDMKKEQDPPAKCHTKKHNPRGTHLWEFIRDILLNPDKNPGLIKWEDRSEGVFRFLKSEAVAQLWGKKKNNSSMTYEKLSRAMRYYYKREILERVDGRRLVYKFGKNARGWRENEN
The following applies: protein: recombinant; tags: N-terminal GST; dsDNA, one strand shown. In short, it runs like this:
as §1

The target in a further test is SPI1 (Homo sapiens, UniProt P17947 1-270). The following applies: protein: recombinant; tags: N-terminal GST; dsDNA, one strand shown. In short, it runs like this: as §1
Another test addresses SPIB (Homo sapiens, UniProt Q01892 1-262). Conditions: protein: recombinant; tags: N-terminal GST; dsDNA, one strand shown. In short, it runs like this:
as §1

The target of another test is T6, ELK3 (Homo sapiens, UniProt P41970 1-407).
T6 sequence: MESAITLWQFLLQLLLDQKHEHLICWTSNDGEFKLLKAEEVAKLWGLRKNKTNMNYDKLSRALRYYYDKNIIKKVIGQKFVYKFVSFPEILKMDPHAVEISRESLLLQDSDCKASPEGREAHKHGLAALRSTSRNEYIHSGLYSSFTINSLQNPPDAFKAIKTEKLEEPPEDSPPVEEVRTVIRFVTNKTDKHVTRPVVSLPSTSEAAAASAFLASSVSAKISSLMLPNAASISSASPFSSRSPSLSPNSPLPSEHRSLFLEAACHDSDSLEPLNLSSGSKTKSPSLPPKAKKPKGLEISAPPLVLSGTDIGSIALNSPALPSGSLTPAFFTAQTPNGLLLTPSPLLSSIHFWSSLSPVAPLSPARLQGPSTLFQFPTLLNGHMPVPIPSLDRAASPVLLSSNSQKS
The following applies: protein: recombinant; tags: N-terminal GST; dsDNA, one strand shown. In short, it runs like this: as §1

For a further test, the target named is T7, FEV (Homo sapiens, UniProt Q99581 1-238).
T7 sequence: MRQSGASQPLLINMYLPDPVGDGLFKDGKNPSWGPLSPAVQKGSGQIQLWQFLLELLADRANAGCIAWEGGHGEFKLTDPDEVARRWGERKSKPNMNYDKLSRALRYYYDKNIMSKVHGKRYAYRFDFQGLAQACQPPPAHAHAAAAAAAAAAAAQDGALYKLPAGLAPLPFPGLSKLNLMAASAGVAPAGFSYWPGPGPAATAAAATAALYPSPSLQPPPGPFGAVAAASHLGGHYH
The following applies: protein: recombinant; tags: N-terminal GST; dsDNA, one strand shown. The method, boiled down:
as §1

For another test, the target named is ETV5 (Homo sapiens, UniProt P41161 1-510). The following applies: protein: recombinant; tags: N-terminal GST; dsDNA, one strand shown. In short, it runs like this: as §1
The next test concerns the target HSF1 (Homo sapiens, UniProt Q00613 1-529). The following applies: protein: recombinant; tags: N-terminal GST; chain copies: 3; dsDNA, one strand shown. The method, boiled down:
as §1

A further test addresses T8, SPIC (Homo sapiens, UniProt Q8N5J4 1-248).
T8 sequence: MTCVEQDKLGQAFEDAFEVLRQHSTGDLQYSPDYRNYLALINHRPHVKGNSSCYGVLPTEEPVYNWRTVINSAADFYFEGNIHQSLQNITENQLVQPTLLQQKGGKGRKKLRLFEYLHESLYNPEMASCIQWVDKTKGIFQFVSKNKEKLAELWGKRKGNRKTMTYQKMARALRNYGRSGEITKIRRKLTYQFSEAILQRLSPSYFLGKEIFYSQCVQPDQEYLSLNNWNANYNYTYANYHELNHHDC
Conditions: protein: recombinant; tags: N-terminal GST; dsDNA, one strand shown. In short, it runs like this: as §1

A further test concerns the target ELF4 (Homo sapiens, UniProt Q99607 1-663). Conditions: protein: recombinant; tags: N-terminal GST; dsDNA, one strand shown. In short, it runs like this:
as §1

Another test has as its target T9, ELK4 (Homo sapiens, UniProt P28324-2 1-405).
T9 sequence: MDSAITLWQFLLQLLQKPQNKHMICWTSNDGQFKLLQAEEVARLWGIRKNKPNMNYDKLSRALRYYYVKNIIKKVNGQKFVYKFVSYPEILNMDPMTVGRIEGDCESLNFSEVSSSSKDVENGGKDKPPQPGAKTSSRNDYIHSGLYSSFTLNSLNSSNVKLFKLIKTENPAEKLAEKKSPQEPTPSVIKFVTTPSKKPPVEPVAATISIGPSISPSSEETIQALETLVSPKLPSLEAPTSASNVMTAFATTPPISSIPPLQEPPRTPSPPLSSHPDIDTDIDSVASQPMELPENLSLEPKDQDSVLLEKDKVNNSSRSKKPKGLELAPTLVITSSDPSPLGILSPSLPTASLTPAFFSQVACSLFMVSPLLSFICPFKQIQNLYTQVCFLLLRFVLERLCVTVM
Conditions: protein: recombinant; tags: N-terminal GST; dsDNA, one strand shown. In short, it runs like this:
as §1

Another test concerns the target T10, ETV2 (Homo sapiens, UniProt O00321 1-342).
T10 sequence: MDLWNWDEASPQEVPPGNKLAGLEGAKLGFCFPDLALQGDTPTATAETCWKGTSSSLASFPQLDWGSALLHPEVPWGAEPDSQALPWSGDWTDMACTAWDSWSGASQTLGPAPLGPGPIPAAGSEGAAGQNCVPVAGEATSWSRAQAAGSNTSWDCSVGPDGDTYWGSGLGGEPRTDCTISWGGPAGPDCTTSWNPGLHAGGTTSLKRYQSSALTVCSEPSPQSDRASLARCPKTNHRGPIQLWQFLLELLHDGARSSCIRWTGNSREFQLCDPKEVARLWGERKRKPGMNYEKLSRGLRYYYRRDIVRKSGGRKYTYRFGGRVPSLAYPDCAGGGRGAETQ
The following applies: protein: recombinant; tags: N-terminal GST; dsDNA, one strand shown. The method, boiled down:
as §1

For another test, the target named is T11, ELF3 (Homo sapiens, UniProt P78545 1-371).
T11 sequence: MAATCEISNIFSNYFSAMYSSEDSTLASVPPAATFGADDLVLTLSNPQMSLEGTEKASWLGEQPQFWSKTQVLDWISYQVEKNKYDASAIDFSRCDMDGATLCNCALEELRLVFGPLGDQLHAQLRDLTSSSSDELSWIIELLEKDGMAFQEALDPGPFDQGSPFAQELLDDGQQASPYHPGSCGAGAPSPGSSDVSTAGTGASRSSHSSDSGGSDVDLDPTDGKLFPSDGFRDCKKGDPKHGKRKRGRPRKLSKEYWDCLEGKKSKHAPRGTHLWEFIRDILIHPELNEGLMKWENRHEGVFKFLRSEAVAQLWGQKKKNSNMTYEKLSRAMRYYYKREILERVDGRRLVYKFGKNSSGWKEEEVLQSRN
Conditions: protein: recombinant; tags: N-terminal GST; dsDNA, one strand shown. The method, boiled down: as §1

For the next test, the target named is CRX (Homo sapiens, UniProt O43186 1-299). The following applies: protein: recombinant; tags: N-terminal GST; dsDNA, one strand shown. The method, boiled down:
as §1

A further test has as its target ETV1 (Homo sapiens, UniProt P50549 1-477). Conditions: protein: recombinant; tags: N-terminal GST; dsDNA, one strand shown. The method, boiled down:
as §1

Chain of ELF4 (Q99607 whole entry): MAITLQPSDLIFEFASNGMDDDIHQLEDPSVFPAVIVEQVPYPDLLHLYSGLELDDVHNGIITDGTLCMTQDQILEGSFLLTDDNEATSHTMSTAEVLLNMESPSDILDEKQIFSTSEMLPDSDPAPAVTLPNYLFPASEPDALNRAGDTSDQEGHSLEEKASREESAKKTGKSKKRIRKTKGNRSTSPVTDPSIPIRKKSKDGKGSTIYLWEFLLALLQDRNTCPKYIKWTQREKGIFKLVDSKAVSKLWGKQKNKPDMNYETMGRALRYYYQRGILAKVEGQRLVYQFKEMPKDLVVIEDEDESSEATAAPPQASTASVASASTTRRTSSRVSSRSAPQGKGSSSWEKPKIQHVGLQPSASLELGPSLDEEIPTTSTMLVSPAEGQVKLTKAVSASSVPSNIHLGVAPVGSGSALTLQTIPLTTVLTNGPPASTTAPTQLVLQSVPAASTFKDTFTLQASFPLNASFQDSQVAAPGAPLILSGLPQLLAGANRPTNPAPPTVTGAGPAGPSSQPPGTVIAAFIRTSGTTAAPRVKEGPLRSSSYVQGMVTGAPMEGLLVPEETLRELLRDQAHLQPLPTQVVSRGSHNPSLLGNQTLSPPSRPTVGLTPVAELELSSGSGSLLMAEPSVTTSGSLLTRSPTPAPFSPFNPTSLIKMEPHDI
Chain of SPIB (Q01892 whole entry): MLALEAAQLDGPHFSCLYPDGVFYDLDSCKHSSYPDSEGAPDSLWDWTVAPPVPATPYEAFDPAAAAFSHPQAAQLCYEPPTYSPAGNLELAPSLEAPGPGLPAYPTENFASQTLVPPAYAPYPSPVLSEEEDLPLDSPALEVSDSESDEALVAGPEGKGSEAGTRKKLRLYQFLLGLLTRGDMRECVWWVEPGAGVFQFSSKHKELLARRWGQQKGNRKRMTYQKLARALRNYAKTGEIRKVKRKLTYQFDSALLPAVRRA
Chain of ETV1 (P50549 whole entry): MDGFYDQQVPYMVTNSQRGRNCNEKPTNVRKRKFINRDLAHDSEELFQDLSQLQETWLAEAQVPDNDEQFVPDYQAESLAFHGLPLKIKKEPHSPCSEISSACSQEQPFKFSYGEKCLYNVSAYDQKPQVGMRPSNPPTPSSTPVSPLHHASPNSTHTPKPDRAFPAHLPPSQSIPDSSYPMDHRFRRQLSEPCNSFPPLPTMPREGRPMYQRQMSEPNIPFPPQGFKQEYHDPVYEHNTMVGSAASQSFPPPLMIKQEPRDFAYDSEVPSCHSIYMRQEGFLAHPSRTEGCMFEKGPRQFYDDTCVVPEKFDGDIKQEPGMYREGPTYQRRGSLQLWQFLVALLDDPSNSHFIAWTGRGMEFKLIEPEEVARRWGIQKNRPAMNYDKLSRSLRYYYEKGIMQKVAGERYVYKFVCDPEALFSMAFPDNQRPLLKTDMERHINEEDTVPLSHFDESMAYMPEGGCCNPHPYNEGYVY
Chain of ELF1 (P32519 whole entry): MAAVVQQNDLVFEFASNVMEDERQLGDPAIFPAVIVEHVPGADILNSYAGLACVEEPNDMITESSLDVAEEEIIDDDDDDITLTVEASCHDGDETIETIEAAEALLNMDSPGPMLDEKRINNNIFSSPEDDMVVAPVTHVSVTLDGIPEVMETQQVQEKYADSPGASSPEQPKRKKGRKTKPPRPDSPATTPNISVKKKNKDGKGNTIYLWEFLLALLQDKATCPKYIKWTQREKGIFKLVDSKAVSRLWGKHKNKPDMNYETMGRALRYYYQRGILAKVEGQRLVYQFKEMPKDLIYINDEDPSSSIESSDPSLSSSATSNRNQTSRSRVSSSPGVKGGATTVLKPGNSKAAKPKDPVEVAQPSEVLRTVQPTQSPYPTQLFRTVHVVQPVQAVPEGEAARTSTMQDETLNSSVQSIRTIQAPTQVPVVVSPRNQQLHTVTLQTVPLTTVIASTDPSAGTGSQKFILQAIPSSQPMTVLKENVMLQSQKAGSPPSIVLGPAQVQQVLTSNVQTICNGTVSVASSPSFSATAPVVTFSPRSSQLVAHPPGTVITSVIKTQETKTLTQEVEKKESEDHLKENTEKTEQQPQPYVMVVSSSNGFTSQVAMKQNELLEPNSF
Chain of ETV5 (P41161 whole entry): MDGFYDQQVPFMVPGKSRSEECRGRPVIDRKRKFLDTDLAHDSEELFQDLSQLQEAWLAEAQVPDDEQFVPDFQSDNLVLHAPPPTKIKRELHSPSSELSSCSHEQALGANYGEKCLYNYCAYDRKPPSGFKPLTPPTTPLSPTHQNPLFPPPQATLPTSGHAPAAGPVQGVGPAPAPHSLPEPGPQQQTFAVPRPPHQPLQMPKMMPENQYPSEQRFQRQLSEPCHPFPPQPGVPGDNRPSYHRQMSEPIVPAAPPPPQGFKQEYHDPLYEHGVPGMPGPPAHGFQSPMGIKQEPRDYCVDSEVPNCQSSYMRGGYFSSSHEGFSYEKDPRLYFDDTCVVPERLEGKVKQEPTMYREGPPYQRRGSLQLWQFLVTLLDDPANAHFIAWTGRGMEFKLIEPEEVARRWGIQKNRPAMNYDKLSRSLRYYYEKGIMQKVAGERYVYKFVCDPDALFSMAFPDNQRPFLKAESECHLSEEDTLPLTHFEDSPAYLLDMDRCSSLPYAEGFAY
Chain of CRX (O43186 whole entry): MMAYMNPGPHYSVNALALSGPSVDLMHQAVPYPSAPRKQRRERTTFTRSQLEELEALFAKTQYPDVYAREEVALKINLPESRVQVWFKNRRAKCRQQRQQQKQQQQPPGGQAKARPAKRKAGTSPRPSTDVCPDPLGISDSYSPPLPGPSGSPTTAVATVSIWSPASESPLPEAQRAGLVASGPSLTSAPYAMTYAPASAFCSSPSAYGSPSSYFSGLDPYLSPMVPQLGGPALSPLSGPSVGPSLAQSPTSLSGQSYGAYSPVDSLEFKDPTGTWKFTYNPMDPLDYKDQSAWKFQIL
Chain of HSF1 (Q00613 whole entry): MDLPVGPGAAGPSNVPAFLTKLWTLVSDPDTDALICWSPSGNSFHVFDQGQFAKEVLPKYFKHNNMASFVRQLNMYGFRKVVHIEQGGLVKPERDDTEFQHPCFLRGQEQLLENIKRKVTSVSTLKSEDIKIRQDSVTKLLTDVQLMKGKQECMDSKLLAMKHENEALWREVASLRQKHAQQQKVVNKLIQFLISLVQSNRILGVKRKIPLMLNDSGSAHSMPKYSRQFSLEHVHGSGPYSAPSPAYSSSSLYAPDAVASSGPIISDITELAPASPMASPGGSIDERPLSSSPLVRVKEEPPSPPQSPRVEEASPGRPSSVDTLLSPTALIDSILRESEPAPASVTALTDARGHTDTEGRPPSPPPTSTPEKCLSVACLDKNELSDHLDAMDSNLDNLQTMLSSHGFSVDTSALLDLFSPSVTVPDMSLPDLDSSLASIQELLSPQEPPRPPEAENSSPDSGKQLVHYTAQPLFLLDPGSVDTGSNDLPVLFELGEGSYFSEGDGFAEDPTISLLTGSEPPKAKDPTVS

Regarding ATAATT, the binding signal in the test with FLI1 is 1.31 fold enrichment (6-mer frequency, TF over GST control); in the test with ELK1, 1.38 fold enrichment (6-mer frequency, TF over GST control); with GABPA, 1.38 fold enrichment (6-mer frequency, TF over GST control); with ERG, 1.4 fold enrichment (6-mer frequency, TF over GST control); in the test with ELF1, 1.27 fold enrichment (6-mer frequency, TF over GST control); in the test with EHF, 1.37 fold enrichment (6-mer frequency, TF over GST control). For the same sequence, the binding signal with SPI1 is 1.28 fold enrichment (6-mer frequency, TF over GST control); with SPIB, 1.39 fold enrichment (6-mer frequency, TF over GST control); in the test with ELK3 it was 1.42 fold enrichment (6-mer frequency, TF over GST control); with FEV it was 1.25 fold enrichment (6-mer frequency, TF over GST control); with ETV5, 1.37 fold enrichment (6-mer frequency, TF over GST control); in the test with HSF1, 1.76 fold enrichment (6-mer frequency, TF over GST control). For the same sequence, the binding signal was 1.41 fold enrichment (6-mer frequency, TF over GST control) with SPIC; 1.25 fold enrichment (6-mer frequency, TF over GST control) with ELF4; 1.33 fold enrichment (6-mer frequency, TF over GST control) with ELK4; 1.5 fold enrichment (6-mer frequency, TF over GST control) with ETV2; 1.34 fold enrichment (6-mer frequency, TF over GST control) with ELF3; 2.16 fold enrichment (6-mer frequency, TF over GST control) in the test with CRX. Further, in the test with ETV1, the binding signal is 1.34 fold enrichment (6-mer frequency, TF over GST control).
